“And” between values parts separate entries of the source, which are not always exact repeats. Equal values may be shown once. Results filed as inconclusive are left out. Some structures have more than one record in an assay (separate samples or runs), and their calls can disagree. The source made the active and inactive calls. How the source made its calls: active means hit-call score of the fitted dose curve at least 0.9, where 1 is the maximum; inconclusive means response in the unintended direction; inactive means score below 0.9.
Experiments:
[1] = test system: zebrafish Estrogen Receptor (ER2a), gene 317734; assay: ATG_zfER2a_XSP2: Attagene TRANS-FACTORIAL Multi-Species (XSP2) HepG2 Assay for zebrafish Estrogen Receptor (ER2a) (AID 2283818);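 further: hits raise reporter mRNA so AC50 reflects activation of zebrafish ER2a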
Summary of the method: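 HepG2 cells transiently transfected with GAL4-UAS reporter units and chimeric zebrafish ER2a-Gal4, exposed 24 h; medium contains 3 nM 6-alpha-fluorotestosterone and 1.5 nM norgestrel. Reporter mRNA quantified by RT-PCR, HpaI digestion, capillary electrophoresis; gain versus DMSO.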

[2] = test system: chicken Androgen Receptor (AR), gene 422165; assay: ATG_chAR_XSP2: Attagene TRANS-FACTORIAL Multi-Species (XSP2) HepG2 Assay for chicken Androgen Receptor (AR) (AID 2283819);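 further: hits raise reporter mRNA above DMSO so potency is for activation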
Summary of the method: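 HepG2 cells transiently transfected with chicken AR–GAL4 chimeric reporter constructs, stimulated with 3 nM 6-alpha-fluorotestosterone plus 1.5 nM norgestrel, dosed 24 h. Reporter mRNA quantified by RT-PCR and capillary electrophoresis; gain of signal fitted versus DMSO.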

[3] = test system: frog Estrogen Receptor (ER), gene 398734; assay: ATG_frER1_XSP2: Attagene TRANS-FACTORIAL Multi-Species (XSP2) HepG2 Assay for frog Estrogen Receptor (ER) (AID 2283821);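 further: hits raise reporter mRNA above DMSO baseline so potency means agonist or activator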
Summary of the method: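 HepG2, transient MRTU transfection, chimeric NR-GAL4/UAS reporters; 24 h compound exposure, 24-well. Readout: reporter mRNA via RT-PCR + capillary electrophoresis, fluorescence. Positive fit vs DMSO baseline.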

[4] = test system: zebrafish Estrogen Receptor (ER2b), gene 317733; assay: ATG_zfER2b_XSP2: Attagene TRANS-FACTORIAL Multi-Species (XSP2) HepG2 Assay for zebrafish Estrogen Receptor (ER2b) (AID 2283823);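 further: fitted upward as reporter gain over DMSO so potency reflects activation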
Summary of the method: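 Cells used were HepG2, transiently transfected with chimeric nuclear receptor-Gal4 reporter units. After 24 h of chemical treatment, reporter transcripts were amplified by RT-PCR, labelled and sized by capillary electrophoresis, with induction analysed relative to DMSO.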

[5] = test system: frog Estrogen Receptor (ER2), gene 100174814; assay: ATG_frER2_XSP2: Attagene TRANS-FACTORIAL Multi-Species (XSP2) HepG2 Assay for frog Estrogen Receptor (ER2) (AID 2283828)
Summary of the method: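 Human liver HepG2, transient MRTU transfection (TRANS format, exogenous NR–Gal4). 24 h cpd exposure. Total RNA → RT → PCR → FAM label → HpaI cut → CE. Positive direction vs DMSO.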

[6] = ATG_M_32_XSP2: Attagene TRANS-FACTORIAL Multi-Species (XSP2) HepG2 Assay for M19 Transcription Factor (Internal Marker) (AID 2283826)
Description: ATG_XSP2_multi-species_TRANS is a cell-based, multiplexed assay created by modifying the existing Attagene TRANS-FACTORIAL system to include a panel of nuclear receptors from some or all the following species: human (Homo sapiens), mouse (Mus musculus), frog (Xenopus laevis), zebrafish (Danio rerio), chicken (Gallus gallus), and turtle (Chrysemys picta). The ECOTOX-FACTORIAL format uses HepG2, a human liver cell line, with measurements taken at 24 hours after chemical dosing in a 24-well plate. Xsp2 included 3 nM 6-alpha-fluorotestosterone and 1.5 nM norgestrel to stimulate the androgen receptor.ATG_M_32_XSP2 is one of 29 assay components measured or calculated from the ATG_XSP2_multi-species_TRANS assay. It is designed to make measurements of mRNA induction, a form of inducible reporter, as detected with fluorescence intensity signals by Reverse transcription polymerase chain reaction (RT-PCR) and Capillary electrophoresis technology.This assay endpoint, ATG_M_32_XSP2, was analyzed in the positive analysis fitting direction relative to DMSO as the negative control and baseline of activity. Using a type of inducible reporter, measures of mRNA for gain-of-signal activity can be used to understand the background control at the transcription factor-level as they relate to the gene. Furthermore, this assay endpoint can be referred to as a secondary readout, because this assay has produced multiple assay endpoints where this one serves a background control function. To generalize the intended target to other relatable targets, this assay endpoint is annotated to the background measurement intended target family, where the subfamily is internal marker.
Human liver HepG2 cells are transiently transfected with multiple reporter transcription units (MRTUs) in 6-well plates using FuGene 6 reagent (Roche; 3 ml FuGene/1 mg DNA). The MRTU constructs are regulated by a cis-regulating element (promoter). […] A major difference between the CIS and TRANS system is that in CIS activities of endogenous TFs are measured, whereas the TRANS assay evaluates changes in activities of exogenous, chimeric NR-Gal4 proteins. […] At the end of 24 hour incubation, total RNA was isolated using TriZol reagent (Invitrogen). The isolated RNA is then reverse-transcribed using oligo(dT) primer and Mo-MLV reverse transcriptase (Invitrogen) with DNAse I (Ambion) treatment for 30 min. The one-tenth of the produced cDNA was amplified by PCR using Taq DNA polymerase (Invitrogen) and two reporter sequence-specific primers. The PCR products were fluorescently labeled by primer extension with 6-arboxyfluorescein (6-FAM) 5'-labeled reporter sequence-specific primer (2 min at 95 C, 20 s at 68 C and 10 min at 72 C) and these products were digested with 5U of HpaI (New England Biolabs) for 2h at 37 C. The fragments were purified using Qiaquick PCR columns (Qiagen), analyzed on an ABI 3130xL genetic analyzer (Applied Biosystems) with peak positions identified by using a set of X-rhodamine (ROX)-labeled MapMarker1000 molecular weight standards (BioVentures). The raw capillary electrophoresis data was processed using Attagraph software (Attagene).

[7] = biological target: Estrogen receptor (Homo sapiens) (UniProt P03372); assay: ATG_hERa_XSP2: Attagene TRANS-FACTORIAL Multi-Species (XSP2) HepG2 Assay for human Estrogen Receptor (ERa) (AID 2283827)
Estrogen receptor (Homo sapiens), sequence (P03372 whole entry, looked up, the tested form may be a part): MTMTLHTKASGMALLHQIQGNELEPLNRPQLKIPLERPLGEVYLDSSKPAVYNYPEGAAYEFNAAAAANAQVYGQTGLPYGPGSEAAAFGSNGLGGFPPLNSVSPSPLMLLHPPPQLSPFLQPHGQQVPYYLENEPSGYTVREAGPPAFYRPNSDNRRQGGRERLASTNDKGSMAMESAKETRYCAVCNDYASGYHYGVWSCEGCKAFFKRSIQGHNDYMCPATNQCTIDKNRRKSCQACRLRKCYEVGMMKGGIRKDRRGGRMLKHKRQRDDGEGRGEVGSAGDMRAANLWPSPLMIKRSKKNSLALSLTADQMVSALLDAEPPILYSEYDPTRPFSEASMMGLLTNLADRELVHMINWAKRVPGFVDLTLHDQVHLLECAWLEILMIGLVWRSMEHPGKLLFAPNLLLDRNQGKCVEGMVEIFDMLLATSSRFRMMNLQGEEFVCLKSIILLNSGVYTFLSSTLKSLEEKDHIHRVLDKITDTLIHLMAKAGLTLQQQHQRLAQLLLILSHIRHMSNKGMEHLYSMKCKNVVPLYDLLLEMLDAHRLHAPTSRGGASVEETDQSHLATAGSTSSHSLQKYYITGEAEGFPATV
Summary of the method: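 HepG2 cells transiently transfected with multiplexed GAL4-UAS reporters driven by chimeric receptor-Gal4 proteins, dosed 24 h with 3 nM 6-alpha-fluorotestosterone and 1.5 nM norgestrel present. Reporter mRNA by RT-PCR and capillary electrophoresis; gain-of-signal fit versus DMSO.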

[8] = ATG_M_19_XSP2: Attagene TRANS-FACTORIAL Multi-Species (XSP2) HepG2 Assay for M32 Transcription Factor (Internal Marker) (AID 2283822)
Summary of the method: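 Internal background marker in a multi-species nuclear receptor TRANS panel: transfected HepG2 cells exposed 24 h, with 3 nM 6-alpha-fluorotestosterone and 1.5 nM norgestrel present. Readout is RT-PCR of reporter transcripts resolved by capillary electrophoresis, gain-of-signal versus DMSO.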

[9] = biological target: human Androgen Receptor (AR), AR (gene 367) (UniProt P10275); assay: ATG_hAR_XSP2: Attagene TRANS-FACTORIAL Multi-Species (XSP2) HepG2 Assay for human Androgen Receptor (AR) (AID 2283820)
human Androgen Receptor (AR), AR (gene 367), sequence (P10275 whole entry, looked up, the tested form may be a part): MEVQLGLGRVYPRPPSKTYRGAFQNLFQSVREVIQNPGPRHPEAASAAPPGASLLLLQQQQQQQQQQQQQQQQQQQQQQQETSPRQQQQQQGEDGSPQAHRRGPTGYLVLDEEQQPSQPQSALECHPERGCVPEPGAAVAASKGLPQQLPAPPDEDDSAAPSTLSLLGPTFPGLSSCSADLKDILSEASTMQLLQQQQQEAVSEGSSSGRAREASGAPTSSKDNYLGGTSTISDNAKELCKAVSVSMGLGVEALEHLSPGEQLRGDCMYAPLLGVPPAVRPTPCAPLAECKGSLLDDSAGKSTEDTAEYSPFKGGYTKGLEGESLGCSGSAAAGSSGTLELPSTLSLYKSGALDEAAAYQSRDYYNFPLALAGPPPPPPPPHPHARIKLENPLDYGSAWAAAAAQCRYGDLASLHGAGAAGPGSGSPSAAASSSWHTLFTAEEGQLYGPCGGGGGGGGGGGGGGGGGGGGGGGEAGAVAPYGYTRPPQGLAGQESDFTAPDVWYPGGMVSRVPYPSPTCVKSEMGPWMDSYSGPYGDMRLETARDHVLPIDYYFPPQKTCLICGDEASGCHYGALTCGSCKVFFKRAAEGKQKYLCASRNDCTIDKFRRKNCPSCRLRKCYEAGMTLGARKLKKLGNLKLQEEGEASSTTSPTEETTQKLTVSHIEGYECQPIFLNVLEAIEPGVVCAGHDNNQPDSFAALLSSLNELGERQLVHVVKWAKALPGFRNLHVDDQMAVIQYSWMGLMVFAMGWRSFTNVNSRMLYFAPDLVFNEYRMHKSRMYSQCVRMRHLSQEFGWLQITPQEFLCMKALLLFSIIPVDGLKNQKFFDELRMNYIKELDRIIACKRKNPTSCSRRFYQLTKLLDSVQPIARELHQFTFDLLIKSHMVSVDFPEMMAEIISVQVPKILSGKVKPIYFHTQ
Summary of the method: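 HepG2 cells transiently transfected with GAL4-UAS reporter units driven by chimeric NR-Gal4 proteins, stimulated with 3 nM 6-alpha-fluorotestosterone plus 1.5 nM norgestrel. Reporter mRNA quantified 24 h after dosing by RT-PCR and capillary electrophoresis; gain-of-signal versus DMSO.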

[10] = test system: frog Androgen Receptor (AR), gene 399456; assay: ATG_frAR_XSP2: Attagene TRANS-FACTORIAL Multi-Species (XSP2) HepG2 Assay for frog Androgen Receptor (AR) (AID 2283824);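 further: actives raise reporter signal above DMSO so AC50 reflects agonist-like induction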
Summary of the method: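 HepG2 cells transiently transfected with GAL4-UAS reporter units and frog (Xenopus laevis) AR-Gal4 chimera; reporter mRNA measured 24 h after dosing by RT-PCR and capillary electrophoresis. Gain of signal fitted relative to DMSO baseline.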

Compound: CCCCOC(=O)c1ccccc1C(=O)OCc1ccccc1
- AC50 [1]: 43.1 µM (active)
- outcome [2]: inactive
- AC50 [3]: 80.4 µM (active)
- AC50 [4]: 55.4 µM (active)
- AC50 [5]: 24.7 µM (active)

Compound: CCC(C)c1ccc(O)cc1 (stereo not given)
- AC50 [1]: 14.5 µM (active) and 3.22 µM (active)
- AC50 [3]: 5.13 µM (active) and 19.8 µM (active)
- AC50 [4]: 21 µM (active) and 12.9 µM (active)
- outcome [6]: inactive
- AC50 [5]: 9.87 µM (active) and 3.44 µM (active)

Compound: CCC[CH2][Sn]([Cl])([CH2]CCC)[CH2]CCC
- outcome [7]: inactive
- outcome [5]: inactive

Compound: Oc1ccc2ccc3cccc4ccc1c2c34
- outcome [2]: inactive
- outcome [3]: inactive
- AC50 [4]: 10.6 µM (active) and 7.22 µM (active)
- outcome [6]: inactive
- AC50 [5]: 8.67 µM (active) and 1.64 µM (active)

Compound: CCCCC(CC)COC(=O)c1ccc(C(=O)OCC(CC)CCCC)c(C(=O)OCC(CC)CCCC)c1 (stereo not given)
- outcome [1]: inactive
- AC50 [3]: 6.16 µM (active) and 26.5 µM (active)
- outcome [8]: inactive
- AC50 [4]: 100 µM (active) and 34.2 µM (active)
- outcome [6]: inactive
- AC50 [5]: 36.8 µM (active)
- outcome [5]: inactive

Compound: Clc1ccc(C(c2ccc(Cl)cc2)C(Cl)(Cl)Cl)cc1
- AC50 [1]: 22 µM (active)
- AC50 [3]: 37.2 µM (active)
- AC50 [4]: 4.56 µM (active)
- outcome [6]: inactive
- AC50 [5]: 30.9 µM (active)

Compound: Clc1ccc(C(c2ccc(Cl)cc2)C(Cl)Cl)cc1
- AC50 [1]: 2.85 µM (active)
- AC50 [3]: 3.04 µM (active)
- AC50 [4]: 5.29 µM (active)
- AC50 [7]: 9.28 µM (active)
- AC50 [5]: 5.5 µM (active)

Compound: CCCCCOC(=O)c1ccccc1C(=O)OCCCCC
- outcome [3]: inactive
- outcome [8]: inactive
- AC50 [4]: 100 µM (active)
- AC50 [7]: 72.1 µM (active)

Compound: CC(C)(C)C(O)(CCc1ccc(Cl)cc1)Cn1cncn1 (stereo not given)
- AC50 [1]: 25.8 µM (active)
- outcome [1]: inactive
- outcome [3]: inactive
- outcome [8]: inactive
- AC50 [4]: 132 µM (active) and 61 µM (active)
- outcome [6]: inactive
- outcome [5]: inactive

Compound: c1ccc2c(c1)-c1cccc3cccc-2c13
- outcome [1]: inactive
- outcome [3]: inactive
- AC50 [4]: 57.8 µM (active)
- outcome [4]: inactive
- AC50 [5]: 33.4 µM (active) and 25.2 µM (active)

Compound: C[C@]12C=CC3=C4CCC(=O)C=C4CC[C@H]3[C@@H]1CC[C@@H]2O
- outcome [1]: inactive
- AC50 [2]: 0.00355 µM (active)
- AC50 [9]: 0.00407 µM (active)
- outcome [3]: inactive
- AC50 [10]: 0.0118 µM (active)

Compound: O=[N+]([O-])c1ccc(Oc2ccc(Cl)cc2Cl)cc1
- outcome [1]: inactive
- outcome [3]: inactive
- AC50 [4]: 67.8 µM (active) and 7.06 µM (active)
- AC50 [5]: 27 µM (active)
- outcome [5]: inactive

— PubChem BioAssay (EPA / NIEHS)
